Activity calls are given as the source filed them. How the source made its calls: active means hit-call score of the fitted dose curve at least 0.9, where 1 is the maximum; inactive means score below 0.9.
The molecules below were run on succinate dehydrogenase complex iron sulfur subunit B (SDHB), SDHB (gene 6390) (assay: LTEA_HepaRG_SDHB: Life Technologies and Expression Analysis (LTEA) Assay for succinate dehydrogenase complex iron sulfur subunit B (SDHB) using HepaRG (AID 2283528)). Settings: mRNA level, 48 h; actives raise or lower the signal.
Protocol: LTEA_HepaRG is a cell based, multiplexed-readout assay that uses HepaRG, a human liver cell line, with measurements taken at 48 hours after chemical dosing on a 96-well plate.LTEA_HepaRG_SDHB is one of 102 assay component(s) measured in the LTEA HepaRG cell culture assay. It is a marker of Cell proliferation, survival, death.Data from the assay component LTEA_HepaRG_SDHB was analyzed into 1 endpoint. This assay endpoint, LTEA_HepaRG_SDHB, was analyzed with bidirectional fitting relative to DMSO as the negative control and baseline of activity. Using a type of inducible reporter, measures of mRNA induction for gain or loss-of-signal activity can be used to understand regulation of transcription factor activity. To generalize the intended target to other relatable targets, this assay endpoint is annotated to the oxidoreductase intended target family, where the subfamily is ubiquinone.
A total of 1060 chemcials from the ToxCast library were tested in eight-point concentration-response experiments. Cell culture and cytotoxicity assays were conducted at Thermo Fisher Scientific's Custom Services facility (Madison, WI). A single lot of human HepaRG cells (Thermo Fisher Scientific, Frederick, MD) was used for the cell culture experiments. 96-well format collagen type I coated plates of human HepaRG cells were prepared using established methods. Briefly, cryopreserved HepaRG cells were thawed, plated at a density of approximately 100,000 cells/well in HepaRG Thaw, Plate, and General Purpose media (HPRG770, Thermo Fisher Scientific), and incubated for 48 hours. 0.5% DMSO was selected as vehicle control to balance the requisite need of DMSO in HepaRG cultures to maintain differentiation (for example, baseline metabolism, proportions of hepatocytes vs. cholangiocytes), while enabling further hepatic receptor pathway activation (for example, PXR and CAR) in response to chemical exposure. 48 hours after plating, the culture medium was replaced with HepaRG Serum-Free Incudtion Media. Cells were exposed to each test chemical in duplicate and maintained in CO2 incubators for another 48 hours. Chemical plates were thawed to room temperature and 200x concentrations of treatment groups were prepared. 8-point conentration-reponse curves were made with the highest exposure at 100 uM, followed by half-log dilutions, all in 0.5% DMSO. Each test plate contained variouse controls, induction positive controls (1mM phenobarbital), cytotoxicity positive controls ([…] aflatoxin B1), vehicle controls (0.5% DMSO), and total lysis controls (0.5% DMSO). Cell morphology images were taken using an Essen IncuCyte FLR automated microscope, with six 96-well plates imaged in about 24 minutes. Images were captured and exported and JPEG files. Spent culture media was transfered to black-well plates for the LDH assay, and remaining media was sorted at -80 C for later use. Cells were treated with RLT buffer and frozen until shipped for gene expression analysis. Total RNA was isolated from the cell suspension in 75 uL of Buffer RLT (Qiagen, Germantown, MD 20874) by Quintiles/Expression Analysis (Durham, NC) using a custom isolation procedure. Total RNA from each plate well was transferred to a preamplification plate. Fluidigm's 96.96 Dynamic ArrayTM (Fluidigm, Amsterdam, the Netherlands) technology was used for gene expression analyses by quantitative reverse transcription polymerase chain reaction (qRT-PCR, performed by Quintiles/Expression Analysis, Durham, NC)89. Standard TaqManTM Assays (Applied Biosystems/ThermoFisher Scientific, Foster City, CA) were used to assess the expression of 93 genes selected based on their selectivity and sensitivity to important hepatic receptors known to be modulated by environmental chemicals; importance in human hepatocyte functionality; and hepatotoxicity. […]
`CCCCCCCCc1ccc(O)cc1` was tested, and the outcome was “inactive”.
`CC(C)(OO)c1ccccc1` was tested, and the outcome was “inactive”.
For `ClC1(Cl)C2(Cl)C3(Cl)C4(Cl)C(Cl)(Cl)C5(Cl)C3(Cl)C1(Cl)C5(Cl)C24Cl` (stereo unspecified), the outcome was “inactive”.
With `Cc1ccccc1N` the outcome was “inactive”.
For `O=C(O)C(F)(F)C(F)(F)C(F)(F)C(F)(F)C(F)(F)C(F)(F)C(F)(F)C(F)(F)C(F)(F)C(F)(F)F`, the outcome was “inactive”.
With `CCC(=O)C(CC(C)N(C)C)(c1ccccc1)c1ccccc1` (stereo unspecified) the outcome was “inactive”.
`O=c1[nH]c(=O)[nH]c(=O)[nH]1` was tested, and the outcome was “inactive”.
`CCN1CCC2(CC1)COc1cc3c(cc12)N(C(=O)c1ccc(-c2ccc(-c4nnc(C)o4)cc2C)cc1)CC3` was tested, and the AC50 was 24.8 µM (active).
`CCOP(=S)(OCC)SCSP(=S)(OCC)OCC` was tested, and the outcome was “inactive”.
`O=C(O)C(Cl)(Cl)Cl` was tested, and the outcome was “inactive”.
`CCC(C)(C)c1ccc(O)c(C(C)(C)CC)c1` was tested, and the outcome was “inactive”.
`O=C(O)C(F)(F)C(F)(F)C(F)(F)C(F)(F)C(F)(F)C(F)(F)F` was tested, and the outcome was “inactive”.
`CC12CC1(C)C(=O)N(c1cc(Cl)cc(Cl)c1)C2=O` (stereo unspecified) was tested, and the outcome was “inactive”.
For `CC(C)(C)CC(C)(C)c1ccc(O)cc1`, the outcome was “inactive”.
`C=C(C)C(=O)[O][Sn]([CH2]CCC)([CH2]CCC)[CH2]CCC` was tested, and the AC50 was 94.1 µM (active).
With `O=[N+]([O-])c1ccc(O)c([N+](=O)[O-])c1` the AC50 was 13 µM (active).
With `CC(C)(c1ccccc1)c1ccc(O)c(C(C)(C)c2ccccc2)c1` the outcome was “inactive”.
`CC(=O)[O][Hg][c]1ccccc1` was tested, and the AC50 was 26.2 µM (active).
In the case of `O=C1C2(Cl)C3(Cl)C4(Cl)C(Cl)(Cl)C5(Cl)C3(Cl)C1(Cl)C5(Cl)C24Cl` (stereo unspecified), the AC50 is reported as 91.6 µM (active).
`C[C@]12CCC(=O)C[C@@H]1CC[C@@H]1[C@@H]2CC[C@]2(C)[C@@H](O)CC[C@@H]12` was tested, and the outcome was “inactive”.
For `COc1cc(-c2ccc(N)c(OC)c2)ccc1N`, the outcome was “inactive”.
`O=C(Nc1ccc2[nH]ccc2c1)c1cc2cc(F)ccc2n1Cc1cccc(F)c1` was tested, and the outcome was “inactive”.
With `NC(=O)O` the outcome was “inactive”.
With `C=CC(=O)OCCCCCC(C)C` the outcome was “inactive”.
With `Oc1cccc2cccnc12` the outcome was “inactive”.
`C[C@@H]1C[C@@H]([C@H](O)CC2CC(=O)NC(=O)C2)C(=O)[C@@H](C)C1` was tested, and the AC50 was 50 µM (active).
With `CCOP(=S)(OCC)Oc1nc(Cl)c(Cl)cc1Cl` the outcome was “inactive”.
In the case of `CC(C)(C)c1cc(O)ccc1O`, the outcome is reported as “inactive”.
`CN(C)N=O` was tested, and the outcome was “inactive”.
For `ClCC(Cl)CCl`, the outcome was “inactive”.
With `Cn1sc(Cl)cc1=O` the outcome was “inactive”.
